Values joined by “and” are separate entries in the source; they are usually repeats but may differ in a detail not shown here. Identical values can stand only once. Active and inactive are the calls of the source. No rule for the calls is given here.
Assay: sensitizers of A549 cells to miR-34 induction, primary screen, imaging, A549 dox-inducible miR-34, nuclei and caspase counts (AID 1347080)
Settings: A549 miR-34 inducible, Hoechst nuclei count, 48 h; measured here: total cells without miR-34 induction

Compound	cell count
O=C(/C=C/c1c(C(=O)O)[nH]c2cc(Cl)cc(Cl)c12)Nc1ccccc1	9440
C[C@H](NC(=O)c1sccc1OCc1ccc(Cl)cc1)c1ccccc1	3970
CNC(=O)[C@H]1O[C@@H](n2cnc3c(NCc4cccc(I)c4)nc(Cl)nc32)[C@H](O)[C@@H]1O	6160
COc1cc(SC)ccc1C(=O)N1CCC(Cc2ccccc2)CC1	7040 and 7350
N#C/C(=C(/N)Sc1ccc(N)cc1)c1ccccc1C(F)(F)F	5840
COc1ccc(-c2oc3cc(OC)ccc3c2C(=O)c2ccc(C#N)cc2)cc1	7780
Oc1cc(O)cc(/C=C/c2ccc(O)c(O)c2)c1	8350 and 2810
O=Nc1c(-c2c(O)[nH]c3ccccc23)[nH]c2ccccc12	1200 and 866 and 1140
CN(CCOc1ccc(-c2ccc3c(c2)OCO3)cc1C(C)(C)C)CC(=O)O	8690
FC(F)(F)c1ccc(/C=C/c2nc(COc3ccc(CCCCn4ccnn4)cc3)co2)cc1	3770
C=CCc1cccc(/C=N/NC(=O)CN2CCN(Cc3ccccc3)CC2)c1O	2740 and 4710 and 3900
C[C@@H](N)C1CCC(C(=O)Nc2ccncc2)CC1 (stereo partly drawn)	5470 and 10600
Cc1cccc(C#Cc2ccccc2)n1	7690 and 7310 and 9060
Nc1nccc(-c2ccc3noc(-c4ccc(Cl)cc4)c3c2)n1	4860
Nc1ncnc2c1ncn2[C@@H]1O[C@H](CO)C[C@H]1O	9630
NC(=O)c1ccc(-c2nc(-c3ccc4c(c3)OCCO4)c(-c3ccccn3)[nH]2)cc1	6350 and 8570
CC(C)N(CCC(=O)c1ccc2ccccc2c1)Cc1ccccc1	8940 and 8570 and 7790
COc1ccc(Nc2nccc(NCCO)n2)cc1	6320 and 9660

Compound	cell count
CC(C)(C)/[N+]([O-])=C/c1ccc(S(=O)(=O)O)cc1S(=O)(=O)O	5520
CC(C)c1onc(-c2c(Cl)cccc2Cl)c1COc1ccc(/C=C/c2cccc(C(=O)O)c2)c(Cl)c1	5650
COc1cc2c(cc1O)CC[C@@H]1[C@@H]2CC[C@]2(C)[C@@H](O)CC[C@@H]12	2270 and 1440
Cc1ccccc1C(=O)c1ccc(Nc2ccc(Br)cc2N)cc1Cl	7220
N#C/C(=C\c1ccc(O)c(O)c1)C(=O)NCc1ccccc1	2230 and 9060
CCOC(=O)C(C)Oc1cccc2c(=O)n(CC(=O)Nc3ccc4c(c3)OCCO4)ccc12 (stereo not drawn)	9800 and 8000
CC(C)C[C@@H](C(=O)N[C@H](C(=O)OC1CCCC1)c1ccccc1)[C@H](O)C(=O)NO	7280
O=c1ncccn1[C@@H]1O[C@H](CO)[C@@H](O)[C@H]1O	7440
Clc1ccc(-c2nc3sccn3c2/C=N/OCc2ccc(Cl)c(Cl)c2)cc1	5080 and 8770
O=S(=O)(NCCNC/C=C/c1ccc(Br)cc1)c1cccc2cnccc12	3220 and 6450
Oc1ccc(Nc2nc(-c3ccc(Cl)cc3)cs2)cc1	5120 and 5440 and 3260
CCCC[C@@H](C=O)NC(=O)[C@H](CC(C)C)NC(=O)OCc1ccccc1	6520 and 8800
O=C(c1ccc(Nc2nccc(-c3cc4ccccc4s3)n2)cc1)N1CCC(N2CCCC2)CC1	3460 and 385
Cc1ccc(S(=O)(=O)/C=C/C#N)cc1	923 and 1180 and 1590
CC(C)(Sc1ccc(CCN(CCCCC2CCCCC2)C(=O)NC2CCCCC2)cc1)C(=O)O	9020 and 6210 and 7900
C[C@H](NC(=O)Cc1cc(F)cc(F)c1)C(=O)N[C@H](C(=O)OC(C)(C)C)c1ccccc1	8840
Cc1ccc(NC(=O)c2cccc(N(C)C)c2)cc1NC(=O)c1ccc(O)cc1	2700 and 8980 and 8620
O=C(O)Cc1cccc(OCCCN(Cc2cccc(C(F)(F)F)c2Cl)CC(c2ccccc2)c2ccccc2)c1	8580 and 2370

Assay: inhibitors of Cryptococcus chitosan production, flow cytometry, Cibacron Brilliant Red staining (AID 1347148);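 also: compound exposure lasted three days at 37 degrees C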
Settings: Cryptococcus neoformans chitosan, stronger effect = lower value; at 10 µM unless noted

Compound	fold fluorescence
Oc1cc(O)cc(/C=C/c2ccc(O)c(O)c2)c1	4.54 [at 204.7 µM] (inactive)
O=Nc1c(-c2c(O)[nH]c3ccccc23)[nH]c2ccccc12	9.39 [at 180.3 µM] (inactive)
N#CC(=C(/N)Sc1ccccc1N)/C(C#N)=C(\N)Sc1ccccc1N	5.14 [at 131.4 µM] (inactive)
N#C/C(=C\c1ccc(O)c(O)c1)C(=O)NCc1ccccc1	6.89 [at 169.9 µM] (inactive)
Clc1ccc(-c2nc3sccn3c2/C=N/OCc2ccc(Cl)c(Cl)c2)cc1	3.64 [at 114.5 µM] (inactive)
O=c1cc(N2CCOCC2)oc2c(-c3ccccc3)cccc12	9.29 [at 162.7 µM] (inactive)
O=S(=O)(NCCNC/C=C/c1ccc(Br)cc1)c1cccc2cnccc12	7.62 [at 112 µM] (inactive)
CCCC[C@@H](C=O)NC(=O)[C@H](CC(C)C)NC(=O)OCc1ccccc1	5.15 [at 137.9 µM] (inactive)
Oc1ccc(-c2nc(-c3ccc(F)cc3)c(-c3ccncc3)[nH]2)cc1	8.11 [at 150.9 µM] (inactive)
Cc1ccc(S(=O)(=O)/C=C/C#N)cc1	8.49 [at 241.3 µM] (inactive)
Cc1ccc(NC(=O)c2cccc(N(C)C)c2)cc1NC(=O)c1ccc(O)cc1	3.78 [at 128.4 µM] (inactive)
O=C1c2ccccc2-c2n[nH]c3cccc1c23	20.5 [at 227 µM] (inactive)

From PubChem BioAssay
